Results from PubChem BioAssay (NCATS).
For some assays here: Results with a measured potency or affinity are listed apart. Active and inactive are the calls of the source. No rule for the calls is given here. Peptide text beside a SMILES is read from it.
For efficacy in this document: 0% is about no effect.

Settings: Ebola virus entry assay, green fluorescence channel
With `Cc1cc2c(cc1CC(=O)c1sccc1S(=O)(=O)Nc1onc(C)c1Cl)OCO2` the efficacy was -22.3% (inactive).
In the case of `COC(=O)C1=C(C)NC(C)=C(C(=O)OCC(C)=O)C1c1ccccc1[N+](=O)[O-]` (stereo not given), the efficacy is reported as -11.1% (inactive).
For `NS(=O)(=O)c1ccc(NC(=O)CCC(=O)O)cc1`, the efficacy was 9.25% (inactive).
For `CC(C(=O)O)c1ccc2c(c1)CC(=O)c1ccccc1S2` (stereo not given), the efficacy was 23.3% (inactive).
For `COc1cc(/C=C/C(=O)O[C@H]2CC[C@]34C[C@]35CC[C@]3(C)[C@@H]([C@H](C)CCC=C(C)C)CC[C@@]3(C)[C@@H]5CC[C@H]4C2(C)C)ccc1O`, the efficacy was -25.4% (inactive).
For `CO/N=C(/C(=O)N[C@@H]1C(=O)N2C(C(=O)[O-])=C(C[n+]3ccn4ncccc43)CS[C@H]12)c1nsc(N)n1`, the efficacy was 12.5% (inactive).
In the case of `CC(=O)N[C@@H](CCC(=O)O)C(=O)O`, the efficacy is reported as -13.7% (inactive).
In the case of `CN1CCN(CC(=O)N2c3ccccc3C(=O)Nc3cccnc32)CC1`, the efficacy is reported as -20.7% (inactive).
For `COc1cc(C)nc(-n2nc(C)cc2OC)n1`, the efficacy was -14.1% (inactive).
With `O=C(Oc1ccccc1)c1ccccc1O` the efficacy was -17.4% (inactive).
For `CCN1CCC[C@H]1CNC(=O)c1cc(S(N)(=O)=O)ccc1OC`, the efficacy was -21.3% (inactive).
With `Clc1cccc(Cl)c1NC1=NCCN1` the efficacy was -12.5% (inactive).
With `Cc1onc(-c2ccccc2)c1C(=O)Cl` the efficacy was 6.34% (inactive).
With `CC(CCc1ccc2c(c1)OCO2)NN` (stereo not given) the efficacy was 17.5% (inactive).
In the case of `C[N+]1(C)[C@@H]2CC(OC(=O)[C@H](CO)c3ccccc3)C[C@H]1[C@@H]1O[C@@H]12` (stereo not given in full), the efficacy is reported as 12.9% (inactive).
In the case of `O=S(=O)(O)c1ccc(O)cc1`, the efficacy is reported as 20.2% (inactive).
For `CC(=O)c1ccc(S(=O)(=O)NC(=O)NC2CCCCC2)cc1`, the efficacy was -18.3% (inactive).
With `CC(=O)CC/C=C(\C)CC/C=C(\C)CC/C=C(\C)CCC=C(C)C` the efficacy was -14.5% (inactive).
With `C[N+]1(CCF)[C@@H]2CC[C@H]1CC(OC(=O)C(O)(c1ccccc1)c1ccccc1)C2` (stereo not given in full) the efficacy was -17.5% (inactive).
With `NCCCNCCSP(=O)(O)O` the efficacy was 18% (inactive).
For `O=C(O)/C=C(\CC(=O)O)C(=O)O`, the efficacy was -11% (inactive).
With `NC(=S)N/N=C/c1cccnc1` the efficacy was 12.5% (inactive).
In the case of `CO[C@@H]1[C@@H](OC(N)=O)[C@@H](O)[C@H](Oc2ccc3c(O)c(NC(=O)c4ccc(O)c(CC=C(C)C)c4)c(=O)oc3c2C)OC1(C)C`, the efficacy is reported as 15.5% (inactive).
With `CC(=O)Nc1c(I)cc(I)c(C(=O)O)c1I` the efficacy was -9.82% (inactive).
For `CCCCCCCCCCCC(=O)[O][Sn]([CH2]CCC)([CH2]CCC)[O]C(=O)CCCCCCCCCCC`, the efficacy was -17.6% (inactive).
In the case of `CCNC(=O)[C@@H]1CCCN1C(=O)[C@H](CCCN=C(N)N)NC(=O)[C@H](CC(C)C)NC(=O)CNC(=O)[C@H](Cc1ccc(O)cc1)NC(=O)[C@H](CO)NC(=O)[C@H](Cc1c[nH]c2ccccc12)NC(=O)[C@H](Cc1cnc[nH]1)NC(=O)[C@@H]1CCC(=O)N1` (HELM PEPTIDE1{[Glp].H.W.S.Y.G.L.R.P.[CCN[*:1]]}$$$$V2.0), the efficacy is reported as 17.9% (inactive).
In the case of `Cc1cc(CCCOc2c(C)cc(-c3noc(C(F)(F)F)n3)cc2C)on1`, the efficacy is reported as 12.1% (inactive).
With `O=C(O)c1ccccc1C(=O)Nc1ccc(S(=O)(=O)Nc2nccs2)cc1` the efficacy was -12.6% (inactive).
With `CC(=O)Oc1ccc(C)cc1` the efficacy was 12.2% (inactive).
With `O=C(O)Cn1cnnn1` the efficacy was 14.2% (inactive).
For `Cc1c[nH]c2ccccc12`, the efficacy was -29.9% (inactive).
For `CC(COc1ccccc1)NN` (stereo not given), the efficacy was -13% (inactive).
For `NCCCC[C@H](N[C@@H](CCc1ccccc1)C(=O)O)C(=O)N1CCC[C@H]1C(=O)O`, the efficacy was -19.4% (inactive).
In the case of `CCO/C([O-])=N/c1c[n+](N2CCOCC2)no1`, the efficacy is reported as -25.2% (inactive).
With `COc1ccc(S(=O)(=O)Nc2nnc(CC(C)C)s2)cc1` the efficacy was -19% (inactive).
For `Cc1ccc(S(=O)(=O)NC(=O)NC2CCCCCCC2)cc1`, the efficacy was -10.6% (inactive).
With `COc1ccc(C2C(=O)c3ccccc3C2=O)cc1` the efficacy was -26.8% (inactive).
In the case of `CC(=O)NO`, the efficacy is reported as -14.2% (inactive).
For `COc1cccc(OC)c1C(=O)N[C@@H]1C(=O)N2[C@@H]1SC(C)(C)[C@@H]2C(=O)O`, the efficacy was 19.6% (inactive).
For `C[C@]12CCC(=O)C=C1CC[C@@H]1[C@@H]2CC[C@@]2(C)[C@H]1CC[C@]2(C)O`, the efficacy was -23% (inactive).

Settings: Ebola virus entry assay, blue channel fluorescence
With `Cc1cc2c(cc1CC(=O)c1sccc1S(=O)(=O)Nc1onc(C)c1Cl)OCO2` the outcome was “inactive”.
For `COC(=O)C1=C(C)NC(C)=C(C(=O)OCC(C)=O)C1c1ccccc1[N+](=O)[O-]` (stereo not given), the outcome was “inactive”.
For `NS(=O)(=O)c1ccc(NC(=O)CCC(=O)O)cc1`, the outcome was “inactive”.
In the case of `CC(C(=O)O)c1ccc2c(c1)CC(=O)c1ccccc1S2` (stereo not given), the outcome is reported as “inactive”.
In the case of `COc1cc(/C=C/C(=O)O[C@H]2CC[C@]34C[C@]35CC[C@]3(C)[C@@H]([C@H](C)CCC=C(C)C)CC[C@@]3(C)[C@@H]5CC[C@H]4C2(C)C)ccc1O`, the outcome is reported as “inactive”.
For `CO/N=C(/C(=O)N[C@@H]1C(=O)N2C(C(=O)[O-])=C(C[n+]3ccn4ncccc43)CS[C@H]12)c1nsc(N)n1`, the outcome was “inactive”.
With `CC(=O)N[C@@H](CCC(=O)O)C(=O)O` the outcome was “inactive”.
For `CN1CCN(CC(=O)N2c3ccccc3C(=O)Nc3cccnc32)CC1`, the outcome was “inactive”.
In the case of `COc1cc(C)nc(-n2nc(C)cc2OC)n1`, the outcome is reported as “inactive”.
For `O=C(Oc1ccccc1)c1ccccc1O`, the outcome was “inactive”.
In the case of `CCN1CCC[C@H]1CNC(=O)c1cc(S(N)(=O)=O)ccc1OC`, the outcome is reported as “inactive”.
With `Clc1cccc(Cl)c1NC1=NCCN1` the outcome was “inactive”.
For `Cc1onc(-c2ccccc2)c1C(=O)Cl`, the outcome was “inactive”.
For `CC(CCc1ccc2c(c1)OCO2)NN` (stereo not given), the outcome was “inactive”.
With `C[N+]1(C)[C@@H]2CC(OC(=O)[C@H](CO)c3ccccc3)C[C@H]1[C@@H]1O[C@@H]12` (stereo not given in full) the outcome was “inactive”.
In the case of `O=S(=O)(O)c1ccc(O)cc1`, the outcome is reported as “inactive”.
For `CC(=O)c1ccc(S(=O)(=O)NC(=O)NC2CCCCC2)cc1`, the outcome was “inactive”.
For `CC(=O)CC/C=C(\C)CC/C=C(\C)CC/C=C(\C)CCC=C(C)C`, the outcome was “inactive”.
In the case of `C[N+]1(CCF)[C@@H]2CC[C@H]1CC(OC(=O)C(O)(c1ccccc1)c1ccccc1)C2` (stereo not given in full), the outcome is reported as “inactive”.
With `NCCCNCCSP(=O)(O)O` the outcome was “inactive”.
In the case of `O=C(O)/C=C(\CC(=O)O)C(=O)O`, the outcome is reported as “inactive”.
With `NC(=S)N/N=C/c1cccnc1` the outcome was “inactive”.
In the case of `CO[C@@H]1[C@@H](OC(N)=O)[C@@H](O)[C@H](Oc2ccc3c(O)c(NC(=O)c4ccc(O)c(CC=C(C)C)c4)c(=O)oc3c2C)OC1(C)C`, the outcome is reported as “inactive”.
For `CC(=O)Nc1c(I)cc(I)c(C(=O)O)c1I`, the outcome was “inactive”.
For `CCCCCCCCCCCC(=O)[O][Sn]([CH2]CCC)([CH2]CCC)[O]C(=O)CCCCCCCCCCC`, the outcome was “inactive”.
For `CCNC(=O)[C@@H]1CCCN1C(=O)[C@H](CCCN=C(N)N)NC(=O)[C@H](CC(C)C)NC(=O)CNC(=O)[C@H](Cc1ccc(O)cc1)NC(=O)[C@H](CO)NC(=O)[C@H](Cc1c[nH]c2ccccc12)NC(=O)[C@H](Cc1cnc[nH]1)NC(=O)[C@@H]1CCC(=O)N1` (HELM PEPTIDE1{[Glp].H.W.S.Y.G.L.R.P.[CCN[*:1]]}$$$$V2.0), the outcome was “inactive”.
In the case of `Cc1cc(CCCOc2c(C)cc(-c3noc(C(F)(F)F)n3)cc2C)on1`, the outcome is reported as “inactive”.
In the case of `O=C(O)c1ccccc1C(=O)Nc1ccc(S(=O)(=O)Nc2nccs2)cc1`, the outcome is reported as “inactive”.
For `CC(=O)Oc1ccc(C)cc1`, the outcome was “inactive”.
With `O=C(O)Cn1cnnn1` the outcome was “inactive”.
For `Cc1c[nH]c2ccccc12`, the outcome was “inactive”.
With `CC(COc1ccccc1)NN` (stereo not given) the outcome was “inactive”.
With `NCCCC[C@H](N[C@@H](CCc1ccccc1)C(=O)O)C(=O)N1CCC[C@H]1C(=O)O` the outcome was “inactive”.
In the case of `CCO/C([O-])=N/c1c[n+](N2CCOCC2)no1`, the outcome is reported as “inactive”.
With `COc1ccc(S(=O)(=O)Nc2nnc(CC(C)C)s2)cc1` the outcome was “inactive”.
With `Cc1ccc(S(=O)(=O)NC(=O)NC2CCCCCCC2)cc1` the outcome was “inactive”.
With `COc1ccc(C2C(=O)c3ccccc3C2=O)cc1` the outcome was “inactive”.
With `CC(=O)NO` the outcome was “inactive”.
For `COc1cccc(OC)c1C(=O)N[C@@H]1C(=O)N2[C@@H]1SC(C)(C)[C@@H]2C(=O)O`, the outcome was “inactive”.
For `C[C@]12CCC(=O)C=C1CC[C@@H]1[C@@H]2CC[C@@]2(C)[C@H]1CC[C@]2(C)O`, the outcome was “inactive”.
